Results as given in PubChem BioAssay AID1159580 (chemical genetic matrix, 2015).
Where “and” joins values, the source holds several entries; their conditions need not be identical. Equal entries are not always repeated. The whole screen tested about 5,500 compounds, of which about 2,000 (36%) were called active. About 18% were inconclusive and are not listed. Cut-off read from the data, not from the text of the source: active = normalized growth mostly below about 0.91 (no sharp cut-off); inconclusive = no clear call, values can overlap the other calls; inactive = mostly above about 0.92. The list shows a part of the results.

Experiment: chemical genetic growth profiling, strain panel (AID 1159580);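 note: tested at 20 µM; growth read once vehicle control cultures reached saturation at 30 °C; 1 = growth at the plate median or of vehicle wells; lower values mean less growth of the strain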
Conditions: S. cerevisiae deletion strains, growth OD

Measured: normalized growth

NCc1ccc(S(N)(=O)=O)cc1
inactive: locus YAL021C, strain ccr4, stronger effect = lower value 1.01 | locus YAL026C, strain drs2, stronger effect = lower value 0.992 | locus YAL030W, strain snc1, stronger effect = lower value 1.01 | locus YBL061C, strain skt5, stronger effect = lower value 1.01 | locus YBR009C, strain hhf1, stronger effect = lower value 0.972 | locus YBR021W, strain FUR4, stronger effect = lower value 1.01 | locus YBR023C, strain chs3, stronger effect = lower value 1.02 | locus YBR171W, strain sec66, stronger effect = lower value 1 | locus YBR229C, strain ROT2, stronger effect = lower value 0.986 | locus YBR231C, strain swc5, stronger effect = lower value 1.02 | locus YBR279W, strain paf1, stronger effect = lower value 1 | locus YCL011C, strain gbp2, stronger effect = lower value 1.01 | locus YCL016C, strain dcc1, stronger effect = lower value 1.03 | locus YCL029C, strain bik1, stronger effect = lower value 0.993 | locus YCL061C, strain MRC1, stronger effect = lower value 1.02 | locus YCL069W, strain vba3, stronger effect = lower value 0.994 | locus YCR088W, strain abp1, stronger effect = lower value 1.01 | locus YDL005C, strain med2, stronger effect = lower value 1.02 | locus YDL035C, strain GPR1, stronger effect = lower value 1.01 | locus YDL040C, strain nat1, stronger effect = lower value 1 | locus YDL074C, strain BRE1, stronger effect = lower value 1.01 | locus YDL101C, strain DUN1, stronger effect = lower value 0.987 | locus YDL134C, strain PPH21, stronger effect = lower value 0.994 | locus YDL185W, strain tfp1, stronger effect = lower value 0.977 | locus YDL192W, strain arf1, stronger effect = lower value 0.979 | locus YDR001C, strain nth1, stronger effect = lower value 0.998 | locus YDR069C, strain doa4, stronger effect = lower value 1.01 | locus YDR101C, strain arx1, stronger effect = lower value 1.02 | locus YDR137W, strain rgp1, stronger effect = lower value 1.03 | locus YDR150W, strain NUM1, stronger effect = lower value 1.01 | locus YDR159W, strain sac3, stronger effect = lower value 0.983 | locus YDR162C, strain NBP2, stronger effect = lower value 1.01 | locus YDR195W, strain ref2 0.989 | locus YDR297W, strain sur2, stronger effect = lower value 1.01 | locus YDR318W, strain mcm21, stronger effect = lower value 0.99 | locus YDR334W, strain swr1, stronger effect = lower value 1 | locus YDR335W, strain msn5, stronger effect = lower value 1.01 | locus YDR388W, stronger effect = lower value 0.993 | locus YDR392W, strain spt3, stronger effect = lower value 0.969 | locus YDR502C, strain sam2, stronger effect = lower value 0.99 | locus YEL003W, strain gim4, stronger effect = lower value 0.982 | locus YEL037C, strain rad23, stronger effect = lower value 0.992 | locus YEL061C, strain CIN8 (second series), stronger effect = lower value 1 | locus YEL061C, strain CIN8, stronger effect = lower value 1.01 | locus YER015W, strain faa2, stronger effect = lower value 0.99 | locus YER016W, strain bim1, stronger effect = lower value 1.02 | locus YER110C, stronger effect = lower value 0.983 | locus YER111C, strain swi4, stronger effect = lower value 0.998 | locus YER155C, strain BEM2 (second series), stronger effect = lower value 1.01 | locus YER155C, strain BEM2, stronger effect = lower value 0.984 | locus YER167W, strain BCK2, stronger effect = lower value 1.02 | locus YFR010W, strain ubp6, stronger effect = lower value 0.995 | locus YGL078C, strain dbp3, stronger effect = lower value 0.98 | locus YGL086W, strain mad1, stronger effect = lower value 0.995 | locus YGL167C, strain pmr1, stronger effect = lower value 0.997 | locus YGL173C, strain kem1, stronger effect = lower value 1.02 | locus YGL227W, strain vid30, stronger effect = lower value 1.01 | locus YGL240W, strain doc1, stronger effect = lower value 1.04 | locus YGL248W, strain PDE1, stronger effect = lower value 0.984 | locus YGL253W, strain hxk2, stronger effect = lower value 1.01 | locus YGR135W, strain pre9, stronger effect = lower value 0.961 | locus YGR252W, strain gcn5, stronger effect = lower value 0.928 | locus YHR013C, strain ard1, stronger effect = lower value 1.04 | locus YHR027C, strain rpn1, stronger effect = lower value 1.02 | locus YHR030C, strain SLT2, stronger effect = lower value 1.01 | locus YHR079C, strain IRE1 (second series), stronger effect = lower value 0.991 | locus YHR079C, strain IRE1, stronger effect = lower value 1.04 | locus YHR094C, strain hxt1, stronger effect = lower value 0.996 | locus YHR129C, strain ARP1, stronger effect = lower value 0.986 | locus YHR142W, strain chs7, stronger effect = lower value 1.01 | locus YHR200W, strain rpn10, stronger effect = lower value 0.984 | locus YIL066C, strain RNR3, stronger effect = lower value 0.989 | locus YIL073C, strain SPO22, stronger effect = lower value 1.01 | locus YIL125W, strain kgd1, stronger effect = lower value 0.983 | locus YIR030C, strain dcg1, stronger effect = lower value 0.991 | locus YJL092W, strain hpr5, stronger effect = lower value 1.01 | locus YJL095W, strain BCK1 (second series), stronger effect = lower value 1.01 | locus YJL095W, strain BCK1, stronger effect = lower value 0.988 and 1.01 | locus YJL115W, strain asf1, stronger effect = lower value 1 | locus YJL129C, strain trk1, stronger effect = lower value 1.05 | locus YJL134W, strain LCB3, stronger effect = lower value 1 | locus YJL154C, strain vps35, stronger effect = lower value 1 | locus YJL164C, strain tpk1, stronger effect = lower value 0.98 | locus YJL166W, strain qcr8, stronger effect = lower value 1.04 | locus YJL168C, strain set2, stronger effect = lower value 0.991 | locus YJL187C, strain SWE1 (second series), stronger effect = lower value 0.981 | locus YJL187C, strain SWE1, stronger effect = lower value 1.01 | locus YJR043C, strain POL32, stronger effect = lower value 1.01 | locus YJR066W, strain TOR1, stronger effect = lower value 0.957 | locus YJR075W, strain HOC1, stronger effect = lower value 0.995
